Screening results (PubChem BioAssay)
Redox H2O2 prof – compounds producing H2O2 with reducing agent – biochemical, NIH compound library profiling, artefact control for MLSCN library redox annotation, primary screen. DTT-dependent redox cycling H2O2, phenol red/HRP absorbance; 100% = 100 µM peroxide control, 0% = buffer. activation, % at 10 µM. hit rate 0.03% among 200,000;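 active means activation of at least 50% relative to the plate's high and low controls in the primary single-dose screen; inactive means activation below 50%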;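 further: compound incubated with DTT at 0.8 mM final as the reducing agent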
Autophagy HCS – autophagy modulators in MEF cells, primary screen, imaging, high-content, MEF GFP-LC3; MEF GFP-LC3 puncta imaging; test concentration mostly 10 µM; calls only at 10 µM (by protocol); hit rate 0.98% among 190,000;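 active means percentage of spot-positive cells more than 3 SD above its plate mean, without a fluorescence outlier flag or 80% toxicity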;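 further: spot-positive cell cutoff set from DMSO-treated cells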
Arbovirus anti – antivirals against arbovirus infection, primary screen, cell-based, full library, 10K replicate subset. arbovirus infection cell-based antiviral screen. hit rate 0.37% among 200,000. inhibition, % at 10 µM; in the data active means inhibition above about 30%
NCF1 inh – p47phox/p22phox peptide binding inhibitors, primary screen, biochemical, uHTS, NADPH oxidase regulatory subunit | inhibition, % at 24.7 µM | fluorescence polarization, 2 h | AID 1274, 2008 | Neutrophil cytosol factor 1 (Homo sapiens), P14598 | hit rate 0.53% among 220,000;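 active means inhibition above about 30%, limit read from the data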;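 further: 0% = p47phox with labelled peptide and 100% = labelled peptide alone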
Target sequence (P14598 whole entry, looked up): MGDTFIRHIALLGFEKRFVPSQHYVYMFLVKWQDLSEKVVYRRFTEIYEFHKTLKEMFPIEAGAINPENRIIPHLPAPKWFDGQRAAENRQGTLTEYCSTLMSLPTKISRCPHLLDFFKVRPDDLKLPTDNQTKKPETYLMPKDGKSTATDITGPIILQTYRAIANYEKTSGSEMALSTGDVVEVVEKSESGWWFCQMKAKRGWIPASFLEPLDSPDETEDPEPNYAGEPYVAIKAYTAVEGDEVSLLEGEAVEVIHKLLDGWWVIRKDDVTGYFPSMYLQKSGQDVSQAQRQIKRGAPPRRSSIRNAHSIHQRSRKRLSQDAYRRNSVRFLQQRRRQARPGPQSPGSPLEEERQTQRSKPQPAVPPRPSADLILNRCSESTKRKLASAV
Insulin prom up – insulin promoter activators in MIN6 cells, imaging, high-content screening, mouse beta cells | AID 1625, 2009 | MIN6 insulin promoter-GFP reporter; hits give high values | hit rate 0.3% among 190,000 | z-score at 5 µM;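 active means z-score above 3 at 5 µM with at least 500 cells counted in the well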
HMGR II inh – inhibitors of E. faecalis class II HMGR, primary screen, biochemical, Enterococcus faecalis | purified E. faecalis HMGR, NADPH absorbance 340 nm kinetic | inhibition, % at 10 µM | hit rate 0.41% among 190,000 | AID 1066, 2008;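 active means inhibition above a set limit, the median over all tested compounds plus 3 SD, cut at about 9.5% in these data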;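 further: enzyme runs in reverse so mevalonate oxidation gives rising NADPH absorbance; 0% = complete reaction with DMSO and 100% = background rate lacking mevalonate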
* = called active by the depositor. A selection: hits, their analogues and other compounds. The true share with any hit is near 2.2%.

Screening O=C(CSc1nnc(-c2cccs2)o1)N1CCCCC1 returned Redox H2O2 prof -1, Autophagy HCS inactive, Arbovirus anti -3, NCF1 inh -6, Insulin prom up 0.1 and HMGR II inh 0.
`CCOC(=O)c1ccc(NC(=O)c2ccc(NC(=O)c3ccccc3)cc2)cc1` gave Redox H2O2 prof -1, Autophagy HCS inactive, Arbovirus anti 1, NCF1 inh -13, Insulin prom up -0.64 and HMGR II inh -2.
`Cc1ccc(S(=O)(=O)NC(=O)NN2CCCCCC2)cc1` gave Redox H2O2 prof 0, Autophagy HCS active, Arbovirus anti 6, NCF1 inh -7 and HMGR II inh -7.
Cc1ccc(-n2c(C)cc(C)c(C#N)c2=O)cc1C was read as Redox H2O2 prof 0, Autophagy HCS inactive, Arbovirus anti 5, NCF1 inh -7, Insulin prom up -0.72 and HMGR II inh -2.
For COCCCNC(=O)/C(C#N)=C1\N=C(NC(=O)c2cccs2)c2ccccc21 the results were NCF1 inh -47 and Insulin prom up 0.11.
COc1ccc(/C=C2/C(=O)N(c3nc4ccccc4s3)N=C2CSc2ccc(Cl)cc2)cc1 was read as Redox H2O2 prof 1, Autophagy HCS inactive, Arbovirus anti -16, NCF1 inh -13, Insulin prom up 0.14 and HMGR II inh 1.
`COc1ccc(C2Nc3ccccc3C(=O)N2NS(=O)(=O)c2ccc(C)cc2)cc1` (centres undefined) gave Redox H2O2 prof 0, Autophagy HCS inactive, Arbovirus anti 13, NCF1 inh -5, Insulin prom up 0.38 and HMGR II inh 13*.
Screening O=c1cc(-c2ccco2)oc2c1ccc1ccccc12 returned Redox H2O2 prof 0, Autophagy HCS inactive, Arbovirus anti -2, NCF1 inh -19, Insulin prom up 0.49 and HMGR II inh -1.
For Cc1nn(Cc2ccccc2)c(C)c1N the results were Redox H2O2 prof 0, Autophagy HCS inactive, Arbovirus anti -4, NCF1 inh 2, Insulin prom up 0.06 and HMGR II inh -6.
Cc1ccccc1Nc1nnc(SCc2nc3ccccc3c(=O)[nH]2)s1 was read as Redox H2O2 prof -1, Autophagy HCS inactive, Arbovirus anti -11, NCF1 inh -14, Insulin prom up 0.7 and HMGR II inh 14*.
Screening N#Cc1ccc(-c2ccccc2)nc1SCC(=O)c1cccc(Cl)c1 returned Redox H2O2 prof -3, Autophagy HCS active, Arbovirus anti -9, NCF1 inh -17 and HMGR II inh -3.
For COCCn1nnnc1CN(CCc1ccc(OC)c(OC)c1)Cc1cc2ccc(C)cc2[nH]c1=O the results were Redox H2O2 prof 2, Autophagy HCS active, Arbovirus anti -1, NCF1 inh -6, Insulin prom up -0.06 and HMGR II inh 4.
`O=C(c1cc(-c2ccncc2)nc2ccc(Cl)cc12)N1CCN(Cc2ccc3c(c2)OCO3)CC1` gave Redox H2O2 prof 0, Autophagy HCS inactive, Arbovirus anti -23, NCF1 inh 48*, Insulin prom up -0.98 and HMGR II inh 0.
Screening COc1ccc(OCCCC(=O)Nc2nccs2)cc1 returned NCF1 inh -4 and Insulin prom up 0.01.
Screening Oc1ccc(N2CCN(C(=S)NCCc3ccccc3)CC2)cc1 returned Redox H2O2 prof 1, Autophagy HCS inactive, Arbovirus anti -15, NCF1 inh 95*, Insulin prom up -0.13 and HMGR II inh -2.
`CCOc1ccccc1NC(=O)NC(=O)N(C)S(=O)(=O)c1ccc(C)cc1` gave Redox H2O2 prof -1, Autophagy HCS inactive, Arbovirus anti 7, NCF1 inh -3, Insulin prom up -0.21 and HMGR II inh 0.
Cc1cc([N+](=O)[O-])cnc1Sc1nccn1C was read as Redox H2O2 prof 0, Autophagy HCS inactive, Arbovirus anti 4, NCF1 inh 2, Insulin prom up -0.21 and HMGR II inh 0.
CCOC(=O)N1CCc2c(sc(NC(=O)CN3CCN(C)CC3)c2C(=O)Nc2ccccc2)C1 was read as Redox H2O2 prof 0, Autophagy HCS inactive, Arbovirus anti 0, NCF1 inh -12, Insulin prom up 0.05 and HMGR II inh 0.
CCOC(=O)CC1=NS(=O)(=O)c2ccccc2N1 was read as Redox H2O2 prof 0, Autophagy HCS inactive, Arbovirus anti 77*, NCF1 inh 0, Insulin prom up 0.96 and HMGR II inh -1.
Screening Nn1c(SCc2nc3ccccn3c2Br)nnc1-c1cccnc1 returned Redox H2O2 prof 2, Autophagy HCS inactive, Arbovirus anti 10, NCF1 inh 57*, Insulin prom up 0.68 and HMGR II inh -1.
`CC(C)OC(=O)CSc1nnc(-c2ccc(Cl)cc2)n1N` gave Redox H2O2 prof 0, Autophagy HCS inactive, Arbovirus anti -1, NCF1 inh 4, Insulin prom up 0.89 and HMGR II inh 4.
Screening CNC(=O)CN(c1ccc(F)cc1)S(=O)(=O)c1cc(C)ccc1OC returned Redox H2O2 prof 0, Autophagy HCS inactive, Arbovirus anti 6, NCF1 inh 11 and HMGR II inh 3.
`Cc1cccc(N2CCN(Cc3nc(-c4cccc(Oc5ccccc5)c4)oc3C)CC2)n1` gave Redox H2O2 prof 1, Autophagy HCS active, Arbovirus anti -15, NCF1 inh -12, Insulin prom up 0.01 and HMGR II inh -3.
For C/C(=N\NC(=O)C(c1ccccc1)c1ccccc1)c1ccccn1 the results were Redox H2O2 prof -1, Autophagy HCS active, Arbovirus anti -30, NCF1 inh 4, Insulin prom up -1.4 and HMGR II inh 1.
For O=C(O)CNc1ncccc1[N+](=O)[O-] the results were Redox H2O2 prof -1, Autophagy HCS inactive, Arbovirus anti 2, NCF1 inh 50* and HMGR II inh -8.
`O=C(NC(=S)NCC1CCCO1)c1cccc([N+](=O)[O-])c1` (centres undefined) gave Redox H2O2 prof 0, Autophagy HCS inactive, Arbovirus anti 7, NCF1 inh -1, Insulin prom up 0.42 and HMGR II inh -3.
